# High-throughput results deposited in PubChem BioAssay by several laboratories.
# ABCB6 inh 2: inhibitors of human ABC transporter ABCB6; Q9NP58; AID 602162; K562-ABCB6 porphyrin accumulation, flow cytometry, 1 h; stronger effect = lower value; 0.19% of 360,000 active; fluorescence ratio to DMSO, % at 10 µM;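 active means fluorescence ratio to DMSO below 75%, the collection mean minus 3 SD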;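 further: signal is porphyrin accumulated inside mitochondria; 100% equals median channel fluorescence of DMSO control wells; lower ratio means ABCB6 inhibition with less porphyrin fluorescence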
# Target sequence (Q9NP58 whole entry, looked up): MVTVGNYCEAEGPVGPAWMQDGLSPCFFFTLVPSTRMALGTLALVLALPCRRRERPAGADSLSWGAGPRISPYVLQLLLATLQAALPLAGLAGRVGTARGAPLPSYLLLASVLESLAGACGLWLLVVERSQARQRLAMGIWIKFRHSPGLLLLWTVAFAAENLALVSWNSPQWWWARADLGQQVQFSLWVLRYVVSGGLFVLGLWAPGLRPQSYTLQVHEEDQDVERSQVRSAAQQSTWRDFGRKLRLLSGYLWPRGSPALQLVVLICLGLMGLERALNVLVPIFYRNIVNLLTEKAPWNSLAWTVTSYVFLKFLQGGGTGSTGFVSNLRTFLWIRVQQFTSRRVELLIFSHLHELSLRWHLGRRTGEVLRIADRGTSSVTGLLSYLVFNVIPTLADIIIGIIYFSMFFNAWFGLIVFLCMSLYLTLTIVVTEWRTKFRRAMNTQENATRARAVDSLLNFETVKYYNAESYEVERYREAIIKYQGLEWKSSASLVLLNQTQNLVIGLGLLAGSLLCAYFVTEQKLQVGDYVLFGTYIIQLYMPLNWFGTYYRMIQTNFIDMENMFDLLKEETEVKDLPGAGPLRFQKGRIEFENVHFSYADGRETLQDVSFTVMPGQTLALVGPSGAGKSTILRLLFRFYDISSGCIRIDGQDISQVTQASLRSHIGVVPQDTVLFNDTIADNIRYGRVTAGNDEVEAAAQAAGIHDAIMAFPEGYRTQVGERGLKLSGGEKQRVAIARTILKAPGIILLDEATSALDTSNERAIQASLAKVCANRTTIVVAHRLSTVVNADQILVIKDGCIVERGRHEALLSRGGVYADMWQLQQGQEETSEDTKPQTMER
# bovine MsrA act: bovine methionine sulfoxide reductase A activation. 0.3% of 360,000 active. activation, % at 10.6 µM. purified bovine MsrA, absorbance read-out; in the data active means activation above about 7.5%;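 further: 0% = vehicle and 100% = reference activator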
# MsrA inhibitor: inhibits bovine methionine sulfoxide reductase A; inhibition, % at 15.5 µM; 0.75% of 360,000 active; purified bovine MsrA, absorbance read-out; in the data active means inhibition above about 4.5%;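 further: 0% = vehicle wells with enzyme and 100% = reference inhibitor wells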
# SMARCA2 act: SMARCA2 function activation, primary screen. activation, % at 9.1 µM. 1% of 370,000 active. MG213 cells, MMTV-luciferase reporter, dexamethasone, overnight; in the data active means activation above about 7.8%;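 further: 0% = vehicle wells and 100% = reference activator wells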
# Numbers without * were called inactive; i = inactive; x = no result shown. Shown are actives, neighbours in structure and some others; about 2.1% of the full set was active somewhere.
SMILES,ABCB6 inh 2,bovine MsrA act,MsrA inhibitor,SMARCA2 act
C=C(C)/C=C1/CN(Cc2ccc3c(c2)OCO3)C(=N)N1C(=O)OCc1ccccc1,x,x,x,6.0
O=C(NCCCO)C(=O)NCCc1ccc(Cl)cc1,96.0,-2.8,-1.1,-0.8
Fc1cc(F)c(CSc2nnc(-c3cccnc3)n2Cc2ccccc2)cc1F,x,x,x,2.3
Cc1ccc(Cc2c(-c3ccc(C)cc3)nc3cc(C)ccn23)cc1,100.0,-3.0,-0.3,3.4
COc1cc(-c2cnc3c(NC=O)cc(-c4cccc(C(=O)NCCN(C)C)c4)cn23)cc(OC)c1OC,84.0,-2.9,-0.7,1.8
O=C(NCCCNc1ccc(C(F)(F)F)cc1[N+](=O)[O-])c1cc(F)c(F)cc1Cl,i,8.7*,-0.2,-0.8
O=c1c2ccccc2sn1-c1nccs1,107.0,17.0*,0.7,-2.6
COc1ccc(C#Cc2ccc3c(c2)[C@H]2[C@H](CCN2S(=O)(=O)c2ccccc2F)[C@H](CO)N3C)cc1,x,x,x,-5.2
Cn1cc(C(=O)N/N=C/C(Br)=C\c2ccccc2)ccc1=O,111.0,-3.5,5.4*,2.4
CCCCC1(C)OC(=O)C(=Cc2ccc(N(CC)CC)cc2)C(=O)O1 (centres undefined),244.0,-5.4,5.2*,-6.5
COc1ccccc1N1CCN(c2ncnc3nc[nH]c23)CC1,97.0,-4.1,-0.2,7.9*
O=C(N/N=C/c1ccco1)c1cnccn1,101.0,-6.2,3.2,8.0*
CC(C)(C)S(=O)(=O)c1cnc2c(-c3ccc(Cl)cc3)cnn2c1N,102.0,-1.9,0.6,4.2
COC(=O)C1CN(Cc2cn(Cc3ccccc3)nn2)CCS(=O)(=O)N1Cc1ccc(Cl)cc1 (centres undefined),x,x,x,-4.6
COC(=O)[C@]12C[C@H](CC(=O)NCC3CCCCC3)C(=O)N(Cc3ccco3)C1=C[C@H](COCc1ccccc1)O[C@@H]2C,x,x,x,-3.6
CCN(CC)CCCN1C(=O)C(O)=C(C(=O)c2cc3cccc(OC)c3o2)C1c1ccncc1 (centres undefined),87.0,-3.8,4.8*,3.2
O=C1N=c2ccccc2=C1c1sc(Nc2ccc(O)cc2)nc1O,95.0,-3.3,-0.3,7.8*
C#CC(=O)N(c1ccc(OC)c(OC)c1)C(C(=O)NC1CCCC1)c1cccs1 (centres undefined),55.0*,-2.0,-0.7,-11.7
COc1ccc(C(C(=O)N(C)C2CCCC2)N(Cc2ccc(F)cc2)C(=O)c2cc(C)on2)cc1OC (centres undefined),x,x,x,-0.7
CC1CCC2(CC1)CCN(CCCOC(=O)NCc1ccc(Cl)cc1)C2=O (centres undefined),x,x,x,-0.8
COc1cccc(/C=C2/SC(=O)N(C)C2=O)c1OCc1ccc(C(=O)O)cc1,78.0,-5.7,2.8,0.1
COC(=O)/C=C1/S/C(=N/N=C/c2ccco2)NC1=O,100.0,-6.1,4.6*,-3.0
Cc1cc(N2CCN(Cc3ccccc3)CC2)n2nc(C)c(-c3ccccc3)c2n1,100.0,-3.1,-0.4,-2.1
CC(C)(C)c1cc(NC(=O)Nc2ccccc2)no1,98.0,8.2*,-0.6,7.0
Cc1nnc(NC(=O)c2sc3ccccc3c2Cl)s1,92.0,-2.0,2.9,4.9
SMILES,ABCB6 inh 2,bovine MsrA act,MsrA inhibitor,SMARCA2 act
CCn1cc(/C=C(\NC(=O)c2cc(OC)c(OC)c(OC)c2)C(=O)NCCCN2CCOCC2)c2ccccc21,96.0,-2.1,1.8,-1.9
CN1C(=C2C(=O)OC(C)(C)OC2=O)Sc2ccccc21,103.0,-4.4,4.8*,5.0
COc1cccc(N2CCN(CC(=O)NCc3ccccc3C)CC2)c1,x,x,x,-5.1
c1ccc(-c2cn3ccccc3n2)cc1,91.0,-2.4,0.4,7.9*
CCOC(=O)c1ccc(NC(=O)C2CC3CCC2C3)cc1 (centres undefined),97.0,-3.3,-2.0,7.9*
Cc1nn(CCC#N)c(NC(=O)c2ccc(Cl)cc2)c1P(=O)(Nc1ccc([N+](=O)[O-])cc1)N1CCOCC1 (centres undefined),98.0,-13.3,2.2,-2.0
Cc1cc(C)cc(C(=O)OCCN(C)C2CN(Cc3cn(Cc4ccccc4C(F)(F)F)nn3)S(=O)(=O)C2)c1 (centres undefined),x,x,x,0.3
CC(C)(C)C1CCC(=NNC(=O)c2ccccc2-n2cccc2)CC1 (centres undefined),96.0,2.2,-0.9,11.1*
O=C(Sc1n[nH]c(=O)[nH]c1=O)c1ccccc1,123.0,10.2*,0.8,-1.3
Cn1c(CN2CCCC2)c(C#N)c2ccccc21,91.0,-2.6,-0.3,-2.4
COC(=O)[C@]12C[C@H](CC(=O)NCc3ccccc3)C(=O)N(Cc3cccc4ccccc34)C1=C[C@H](C1CCCC1)O[C@@H]2C,x,x,x,-5.0
CC(C)Cc1cc(C(=O)Nc2cccnc2)no1,100.0,-2.6,-0.1,7.9*
O=C(NC1CCCCN(Cc2ccc(Cl)cc2)C1=O)c1ccc(-c2ccccc2)cc1 (centres undefined),x,x,x,-3.4
COC(=O)C1CN(CC(C)C)CCS(=O)(=O)N1Cc1ccc(Cl)cc1 (centres undefined),x,x,x,4.4
O=C1/C(=C\c2ccco2)CCC/C1=C\c1ccco1,107.0,-5.6,1.6,15.9*
COc1ccc(-c2nnc(NC(=O)c3c(OC)cccc3OC)s2)cc1,102.0,-1.5,0.9,-1.8
CCCCCCCCN1C(=O)[C@@H](CC(=O)NCc2ccccc2)C[C@@]2(C(=O)OC)C1=C[C@H](C1CCCC1)O[C@@H]2C,x,x,-0.6,-3.6
C=CCN1[C@H](C)COc2cccc(F)c2S1(=O)=O,x,x,x,-2.2
COc1ccc(/C=N/Nc2nc(-c3ccc(Cl)cc3)cc(C(F)(F)F)n2)c(OC)c1,103.0,-1.7,4.6*,-2.1
CCOC(=O)[C@]12CCCCC/C=C\1N(Cc1ccc(OC)cc1)C(=O)[C@H]2CC(=O)NCCCOC,x,x,x,2.2
COc1ccc(N2CCN(C(CNC(=O)C(C)(C)C)c3cccnc3)CC2)cc1 (centres undefined),101.0,-0.1,-0.7,7.8*
O=c1c(-c2n[nH]c(=S)o2)cccn1Cc1ccccc1,110.0,1.8,4.6*,-3.1
CCN(CC)c1nc(C#N)cc(-c2ccc(OC)cc2)n1,123.0,6.4,8.0*,-0.1
COc1ccc(/C=C/C(Cc2cccc(C(C)=O)c2)c2ccc(C)cc2)cc1 (centres undefined),x,x,x,-5.2
COc1cccc(/C(O)=C2/C(=O)C(=O)N(c3cc(C)on3)C2c2cccs2)c1 (centres undefined),97.0,-3.2,5.0*,0.2
SMILES,ABCB6 inh 2,bovine MsrA act,MsrA inhibitor,SMARCA2 act
Cc1csc(NC(=O)c2oc3ccccc3c2C)n1,95.0,-2.7,1.9,5.6
O=C(CSc1nnc(COc2ccccc2)n1-c1ccccc1)Nc1ccc(S(=O)(=O)Nc2nccs2)cc1,x,x,x,5.7
O=C(NCc1ccc2c(c1)OCO2)c1nc(S(=O)(=O)Cc2ccccc2)ncc1Cl,53.0*,-3.7,0.2,-13.7
CN(CC(=O)Nc1ccccc1C(=O)NC1CC1)Cc1ccc(Cl)cc1,98.0,-1.2,-0.3,7.9*
COc1ccc(-c2ccc(CCC(=O)O)n2CC(=O)Nc2cccc(OC)c2)cc1,100.0,-1.7,4.7*,-1.4
CC(C)CN1C(=O)[C@]2(CC(=O)N(C)C2c2ccccc2)c2cc(-n3cc(-c4ccccc4)nn3)ccc21 (some centres undefined),x,x,x,-5.9
Cn1nc(CC(=O)Nc2ccc(N3CCN(C(=O)OC(C)(C)C)CC3)cc2)c2ccccc2c1=O,30.0*,-8.4,-0.2,-6.3
CCOC(=O)c1ccc2[nH]c(C)c(C)c2c1,101.0,0.4,-1.2,7.9*
